# Experimental data published in PubChem BioAssay.
# A number with no mark means an inactive call.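 Rule for the calls: active = viability loss from added drug above about 55%, and viability with drug at most 40%, in both replicates (limit read from the data, passing the limit was not always enough); inconclusive = both conditions met in only one replicate; inactive = neither replicate meets both conditions.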
# Experiment: reversal of MRP1-mediated doxorubicin resistance, pilot screen, H69AR cells, doxorubicin co-treatment (AID 601)
# Details: H69AR cells + 2 uM doxorubicin, CellTiter-Glo, 72 h; at 10 µM; stronger effect = higher value
row,Structure (SMILES),differential viability (reversal)
1,CC(=O)Nc1ccc(S(=O)(=O)N2CCN(C(C)CCc3ccccc3)CC2)cc1 (stereo not given),5.17%
2,COc1ccc(NC(=O)Nc2cc(C)ccc2OC)cc1,-4.12%
3,O=C(CNS(=O)(=O)c1ccc(Br)s1)N1CCCC1,9.79%
4,Cn1c(=N)n(CC(=O)O)c2ccccc21,6.81%
5,CC(C)(C)Nc1nc(OCC(F)(F)F)nc(OCC(F)(F)F)n1,-0.98%
6,COc1cc(CC(=O)Nc2ncc(C)s2)cc(OC)c1OC,2.69%
7,Cc1ccc(NC2=NC3(CCCCC3)N=C(N)N2)c(C)c1,18.6%
8,C=CCSc1nnc(-c2ccccc2NC(C)=O)c(=O)[nH]1,9.55%
9,CC1CCN(CCCNC(=O)c2cn(C)c3ccc(S(=O)(=O)N4CCCC4)cc3c2=O)CC1,3.01%
10,C=CCOc1ccc(/C(O)=C2\C(=O)C(=O)N(CCOC)C2c2cccnc2)cc1 (stereo not given),14.8%
11,Cc1cccc(C(=O)N2CCC(n3nnc4cc(F)ccc43)CC2)c1,-3.98%
12,CC(C)Oc1ccc(N2CC(C(=O)Nc3ccccc3F)CC2=O)cc1 (stereo not given),8.51%
13,O=C(CSc1ncc(-c2ccc(F)cc2)[nH]1)N1CCCCC1,2.38%
14,CCCNC(=O)Nc1ccccc1C(=O)Nc1ccc(OC)cc1,-9.12%
15,COc1ccccc1OCC(=O)NCC1CCCCC1,23.4%
16,Cc1ccccc1NC(=O)CSc1nc(N)c(C#N)c(-c2cccs2)c1C#N,3.09%
17,c1ccc(CCc2nc(-c3cccnc3)no2)cc1,1.11%
18,COc1cc(NC2=CC(=O)CC(C)(C)C2)cc(OC)c1,6.11%
19,Cc1ccccc1CN1CCN(CC(=O)NCc2ccccc2)C1=O,6.96%
20,CCOC(=O)c1nnc(-c2ccccc2)o1,9.09%

row,Structure (SMILES),differential viability (reversal)
1,CCC(c1nnc(SCC(=O)NCC2CCCO2)n1Cc1ccccc1)N(C)C (stereo not given),5.86%
2,Cc1ccc(N2CC(C)Cn3c2nc2c3c(=O)n(CC(=O)OCc3ccccc3)c(=O)n2C)cc1C (stereo not given),26.6%
3,CCNC(=O)c1ccc(NS(=O)(=O)c2ccccc2)cc1,-1.69%
4,CCOc1ccc(-c2nc(C#N)c(N3CCCCCC3)o2)cc1,-0.54%
5,Cc1ccc(NS(=O)(=O)c2cn(C)cn2)cc1,5.86%
6,Fc1ccccc1-c1nc(-c2ccccc2)no1,19.6%
7,CCOC(=O)C1=C(C)NC(C)=C(C(=O)OCC)C1c1cc(N)ccc1OC(F)F,4.41%
8,COc1ccccc1C1/C(=C(\O)c2c(C)nc3c(C)cccn23)C(=O)C(=O)N1CCCN(C)C (stereo not given),12.5%
9,CCOC(=O)C1CCCN(Cc2nc(N)nc(Nc3ccc(C)cc3)n2)C1 (stereo not given),-1.19%
10,ON1C2CCCCC2N(O)C1c1c(F)c(F)c(F)c(F)c1F (stereo not given),10.3%
11,CCOc1ccc(CN2C(=O)c3ccccc3C2C(=O)NCc2cccnc2)cc1 (stereo not given),1.78%
12,CCOc1ccccc1NC(=O)CN(c1ccc(C)cc1)S(=O)(=O)c1c(C)noc1C,-9.07%
13,CCCOc1ccc([C@@H]2C3CN(C(=O)OCC)CC=C3C(C#N)=C(N)C2(C#N)C#N)cc1OC (stereo not given in full),-11.8%
14,COc1ccc(C2=NOC(C(=O)NCc3ccc(F)cc3)C2)cc1OC (stereo not given),-34.5%
15,COc1cc(C2CC(=O)NC3=C2C(=O)CC(C)(C)C3)ccc1O (stereo not given),19.9%
16,CCOc1ccc2[nH]c(=O)c(CN(Cc3nnnn3CCc3ccccc3)CC3CCCO3)cc2c1 (stereo not given),21.2%
17,Cc1cc(C)c2cc3c(ccn3C3OC[C@H](O)[C@H](O)[C@H]3O)cc2n1 (stereo not given in full),7.18%
18,N[C@@H](Cc1ccccc1)c1nnc2sc(SCc3ccccc3)nn12,11.5%
19,CCC(C)NC(=O)C1(C)CCC(=O)N1Cc1ccccc1OC (stereo not given),0.27%
20,Cc1cc(Nc2ccc(C(=O)O)cc2)n2nc(C)nc2n1,9.93%
